Screens (PubChem BioAssay)
Hits are enriched below; roughly 10% of the tested compounds scored in any of these assays.
3T3 cytotox: cytotoxic compounds in NIH 3T3 cells; NIH 3T3 viability, CellTiter-Glo ATP luminescence, 48-72 h; Potency, µM (doses to about 96.7 µM), actives largely listed as inhibitors; 94,000 compounds, 4.3% hits; AID 1345082; further: nearly all actives have a fitted effect of over 55% in size
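Luminescent ATP readout (CellTiter-Glo, 10 min RT) after 48 or 72 hr compound exposure of NIH 3T3 cells seeded at 400 cells/well in 1536-well format; quantitative HTS.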
HEK cytotox: cytotoxic compounds in HEK 293 cells. 94,000 compounds, 6.6% hits. AID 1345083. Potency, µM (titrated, usually from 115 µM), hits mostly inhibitors. HEK 293 viability, ATP luminescence (CellTiter-Glo), 48-72 h; further: nearly all actives have a fitted effect of over 60% in size
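ATP-coupled CellTiter-Glo luminescence served as viability read-out, recorded 10 min after reagent addition at room temperature. HEK 293 cells, 250 cells/well, had been incubated with pintool-transferred compound for 48 or 72 hr at 37 degree Celsius.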
NPR1 antag: blocks ANP-stimulated signaling of human Npr1 receptor; HEK293 hNpr1 GloSensor cGMP, ANP-stimulated luminescence; P16066; 76,000 compounds, 1.6% hits; Potency, µM (series often up to 46.3 µM), most hits filed as inhibitors; calls by dose curve; further: nearly all actives have a fitted effect of over 60% in size
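HEK293 cells stably expressing human Npr1 and cGMP GloSensor pGS-40F, loaded 2 h with 2% GloSensor reagent, given compound 30 min at room temperature. Luminescence read before and 20 min after 0.1 nM hNppA.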
GPT2 inh: GPT2 alanine aminotransferase inhibition; Q8TD30; Recombinant GPT2, coupled pyruvate oxidase/HRP Amplex Red fluorescence; Potency, µM (series often up to 57.7 µM), hits mostly inhibitors; 100,000 compounds, 0.25% hits; AID 1671188; further: nearly all actives have a fitted effect of over 60% in size
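Fluorescence of coupled pyruvate oxidase/HRP/Amplex Red system (50uM Amplex, 30 min, dark) reports pyruvate formed by GPT2. Enzyme reaction: 10ng/uL GPT2, 2mM L-alanine, 250uM a-KG, 30 min room temperature, pH 7.5; 50uM AOA control.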
Luciferase inh: blocks purified firefly luciferase enzyme activity. Potency, µM (doses to about 115 µM), usual class: inhibitors. 76,000 compounds, 2.5% hits. purified P. pyralis luciferase, luminescence, biochemical. P08659. AID 1347043; further: nearly all actives have a fitted effect of over 65% in size
Target sequence (P08659 whole entry, looked up): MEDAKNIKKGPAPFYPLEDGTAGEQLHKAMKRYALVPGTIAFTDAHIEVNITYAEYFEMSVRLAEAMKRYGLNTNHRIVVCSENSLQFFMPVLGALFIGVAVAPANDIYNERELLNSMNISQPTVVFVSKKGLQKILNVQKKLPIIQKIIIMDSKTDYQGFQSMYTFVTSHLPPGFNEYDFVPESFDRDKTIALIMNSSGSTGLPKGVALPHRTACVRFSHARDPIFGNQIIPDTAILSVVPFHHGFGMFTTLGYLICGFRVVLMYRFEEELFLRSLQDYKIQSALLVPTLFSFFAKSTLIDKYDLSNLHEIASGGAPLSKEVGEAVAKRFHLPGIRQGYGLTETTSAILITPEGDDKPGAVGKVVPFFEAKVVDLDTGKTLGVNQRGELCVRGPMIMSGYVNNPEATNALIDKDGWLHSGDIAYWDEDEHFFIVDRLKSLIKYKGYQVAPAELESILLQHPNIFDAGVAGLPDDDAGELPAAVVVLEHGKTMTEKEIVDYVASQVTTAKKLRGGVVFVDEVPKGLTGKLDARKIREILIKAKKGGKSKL
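Inhibitors were tested against purified firefly luciferase in a biochemical, low-substrate format (both substrates at 10uM) and luminescence measured with a CCD imager.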
Numbers stand for hits; . = inactive; ? = inconclusive; / = no result given; [ ] = dose if it differs, or a comment. Unless noted, the call rests on the fitted dose curve; in most records, active means well fitted curve in the direction sought with a large enough effect; inconclusive means small, poorly fitted or top-dose-only effect, or another doubt; inactive means no such curve, though single readings can be large; an effect the other way counts as inactive or inconclusive.

SMILES	3T3 cytotox	HEK cytotox	NPR1 antag	GPT2 inh	Luciferase inh
COc1ccccc1CN1Cc2cc(NC(=O)c3ccc4c(c3)OCO4)ccc2OC(C)C1=O (centres undefined)	?	39.8µM	.	.	.
O=C(NCCc1ccccn1)c1nc(-c2ccccc2)cc2[nH]ccc12	?	79µM	.	.	?
O=C(CN1C(=O)CCC1=O)N1CCC(CCOc2ccccc2F)C1 (centres undefined)	.	45µM	?	.	.
Cc1ccccc1N(C)C1CN(Cc2ccccc2)C1	89µM	?	.	?	.
CN1CC[C@H](c2nc3ccccc3[nH]2)C1	?	.	.	.	.
COC[C@H]1C[C@@H](NC(=O)C2CCCC2)[C@H](O)[C@@H]1O	.	.	.	.	.
CCOC(=O)C1=CN(CC(=O)Nc2cccc(C)c2C)S(=O)(=O)N=C1C	.	?	.	.	.
C[S+](=O)([O-])N1CCC(Cn2ccc3c(N4CCOCC4)nc(-c4cccc(C(N)=O)c4)cc32)CC1	?	.	.	.	.
COc1cc2c(cc1-c1cccc(C(F)(F)F)c1)OCC(C)(C)CC2CO (centres undefined)	28.2µM	31.6µM	/	/	/
COc1cccc(CN2C[C@@H](F)[C@@H](OCc3nc4ccccc4o3)C2)c1	.	?	.	.	.
O=C1NC(=NC2CCCCC2)C2(CCCN(CC3CC3)C2)N1c1cc(F)cc(F)c1 (centres undefined)	32µM	10µM	/	.	/
COc1ccc(NC(=O)[C@@H]2C[C@H](c3ccc(F)cc3)N(Cc3csc(C)n3)C2)cc1OC	?	?	.	.	.
Cc1cccc(N2CCN(C(=O)c3ccc4c(c3)N(C)C3CCCCN3C4=O)CC2)c1 (centres undefined)	?	31.6µM	.	.	.
COc1ccccc1Nc1ccnc(N2CCC(NC(=O)c3ccc(C)cc3)CC2)n1	40µM	?	/	.	/
COc1ccc2nc([C@H]3CCN(Cc4cccc(C#N)c4)C3)[nH]c2c1	31.6µM	39.8µM	.	.	.
CC(=O)Nc1ccc(-c2ccc(=O)n3c2[C@@H]2C[C@@H](CN(C(=O)COc4ccccc4)C2)C3)cc1	.	40µM	.	.	.
CN1c2cc(C(=O)N3CCN(c4cccc(Cl)c4)CC3)ccc2C(=O)N2CCCCC21 (centres undefined)	?	44.7µM	.	.	.
O=C(NCc1ccc(N2CCOCC2)cc1)c1cccc2c1CCN2C(=O)c1ccccc1	.	.	.	.	40µM
O=C(c1c[nH]c2ccccc12)N1CCN(c2cc(-c3cccs3)[nH]n2)CC1	?	44.7µM	.	.	.
CCc1ccc(CN2CCN(Cc3ccc(F)c(F)c3)C(CCO)C2)o1 (centres undefined)	?	?	.	.	.
Cc1c(-c2ccccc2F)[nH]c2ccc(CNC(=O)CN3CC(=O)NC3=O)cc12	?	?	.	.	15.8µM
O=C(C1CCCCN1Cc1ccc(-c2cccs2)cc1)N1CCCC1 (centres undefined)	?	?	/	.	/
O=[S+]([O-])(NC1CCN(Cc2cccc(-c3ccc(F)c(F)c3)c2)CC1)c1cccs1	?	35.5µM	/	/	/
CC(=O)NCCNC(=O)[C@@H]1Cc2cn(Cc3cc(C)on3)c3cccc(c23)[C@H](CC(C)C)N1	.	?	.	.	.
O=c1n(-c2ccc(C(F)(F)F)cc2)nc2n1CCN(Cc1ccccn1)C2	?	?	.	.	?
SMILES	3T3 cytotox	HEK cytotox	NPR1 antag	GPT2 inh	Luciferase inh
COc1ccc(-c2cn(CCn3[nH]c(=O)c4ccccc4c3=O)nn2)cn1	.	.	.	.	.
COc1ccccc1-c1ccc(C(=O)N2CCC(NC(=O)Nc3ccc(Cl)cc3)CC2)cc1	?	32µM	/	.	/
Clc1cccc(CN2CC(CNc3cccnc3)C3(C2)CN(c2ccccc2)C3)c1 (centres undefined)	?	?	.	.	.
COc1cccc(-c2ccc(CN3CCCC(NC(=O)c4ccc(Cl)nc4)C3)cc2)c1 (centres undefined)	32µM	14µM	/	?	/
COc1ccc(CNC(=O)c2cc3n(n2)CC(c2ccc(Cl)cc2)OC3)c(OC)c1 (centres undefined)	?	?	.	.	.
CN1CC(n2ccnc2-c2cnc(-c3cccc4ccccc34)nc2)CCC1=O (centres undefined)	.	.	.	.	.
Fc1ccccc1CNc1cc(Cl)nc2ccnn12	?	35µM	?	?	.
Cc1nncn1C1CCN(S(=O)(=O)c2ccc(Cl)cc2)CC1	.	.	.	.	.
COc1ccccc1CNC(=O)c1cc2n(n1)CC(c1ccc(Cl)cc1)OC2 (centres undefined)	?	40µM	?	.	.
COc1cccc(-c2cccc(C(=O)N3CCN([S+](=O)([O-])c4ccccc4)CC3)c2)c1	?	35.5µM	/	.	/
